# In all, about 310,000 compounds went through this assay and about 14,000 (4.5%) showed an effect of 50% or more. The effect is printed as a negative number. The entries come from a sample that favours strong results as a whole.
# Target: human ether-à-go-go-related gene (hERG) potassium channel (human, UniProt Q12809)
# Assay: primary screen, population patch clamp on CHO cells stably expressing hERG; higher = less effect of the substance
# 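Note: peak tail current of the secondary pulse compared with the same well before compound.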
# human ether-à-go-go-related gene (hERG) potassium channel, sequence (Q12809 whole entry, looked up): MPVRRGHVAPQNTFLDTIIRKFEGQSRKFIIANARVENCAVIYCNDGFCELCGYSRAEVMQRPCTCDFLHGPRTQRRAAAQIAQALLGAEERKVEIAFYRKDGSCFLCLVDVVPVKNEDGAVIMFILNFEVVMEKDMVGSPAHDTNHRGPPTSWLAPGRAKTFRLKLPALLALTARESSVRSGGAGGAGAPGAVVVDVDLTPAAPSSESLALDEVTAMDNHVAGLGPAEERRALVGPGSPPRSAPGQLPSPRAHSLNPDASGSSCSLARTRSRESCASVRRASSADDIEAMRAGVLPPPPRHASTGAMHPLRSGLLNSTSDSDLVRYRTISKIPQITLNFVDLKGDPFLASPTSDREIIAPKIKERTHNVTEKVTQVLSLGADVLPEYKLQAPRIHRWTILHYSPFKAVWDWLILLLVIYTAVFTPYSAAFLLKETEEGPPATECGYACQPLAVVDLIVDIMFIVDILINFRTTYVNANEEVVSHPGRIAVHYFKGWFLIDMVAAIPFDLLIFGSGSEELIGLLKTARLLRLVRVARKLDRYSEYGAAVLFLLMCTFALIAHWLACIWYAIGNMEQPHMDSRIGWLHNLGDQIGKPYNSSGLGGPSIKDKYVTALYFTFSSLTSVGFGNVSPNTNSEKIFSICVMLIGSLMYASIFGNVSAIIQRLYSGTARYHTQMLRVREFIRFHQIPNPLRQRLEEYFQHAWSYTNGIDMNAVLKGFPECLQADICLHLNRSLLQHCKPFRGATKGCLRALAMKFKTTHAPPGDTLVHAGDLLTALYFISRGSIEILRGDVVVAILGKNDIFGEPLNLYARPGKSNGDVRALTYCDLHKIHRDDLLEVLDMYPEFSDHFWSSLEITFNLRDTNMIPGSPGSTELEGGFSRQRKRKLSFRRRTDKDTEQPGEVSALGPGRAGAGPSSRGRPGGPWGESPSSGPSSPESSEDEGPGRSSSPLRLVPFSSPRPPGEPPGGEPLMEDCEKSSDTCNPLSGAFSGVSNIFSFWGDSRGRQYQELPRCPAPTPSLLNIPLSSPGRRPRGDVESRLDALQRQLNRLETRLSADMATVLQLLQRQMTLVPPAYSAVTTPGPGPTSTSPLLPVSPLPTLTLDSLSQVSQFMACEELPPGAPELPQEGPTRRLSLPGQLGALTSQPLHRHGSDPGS
row,Compound,"hERG current change (%, negative = inhibition) at 10uM"
1,COc1ccc(C(=O)c2c[nH]c(C(=O)NCc3cccnc3)c2)cc1,-12.7%
2,Oc1ccc(Br)cc1-c1cc(-c2ccc(Cl)cc2)n[nH]1,7.99%
3,COc1ccc(N2CCN(C(=O)CN3C(=O)C4CC=CCC4C3=O)CC2)cc1 (stereo not drawn),12.3%
4,CCO[C@@H]1OC(C(=O)N2CCN(Cc3ccc4c(c3)OCO4)CC2)=C[C@H](c2cn(C(C)=O)c3ccccc23)[C@H]1CCCO,-39.7%
5,O=C(Nc1ccccc1)OC(CN1CCCCC1)C(F)(F)F (stereo not drawn),6.17%
6,CCOC(=O)c1sc2nc(C)nc(NCc3ccc(F)cc3)c2c1C,17.2%
7,O=C(CN1C(=O)CSc2ccc(S(=O)(=O)N3CCCCC3)cc21)NCc1ccccc1Cl,-15.1%
8,O=[N+]([O-])c1ccccc1N/N=C1\CC2CC=CC12 (stereo not drawn),46.5%
9,Fc1ccccc1CSc1nnc(-c2cnccn2)n1Cc1ccco1,-11.2%
10,Cc1ccc(C)c(S(=O)(=O)N2CCCCC2CCNC(=O)C(=O)NCc2ccccn2)c1 (stereo not drawn),-19.8%
11,COc1ccc(NC(=O)CSc2nc3ccccc3c(=O)n2CCCC(=O)NCC2CCCO2)c(OC)c1 (stereo not drawn),-33.8%
12,CC(CCc1ccccc1)NC(=O)CN1CCc2ccccc2C1 (stereo not drawn),-22.4%
13,CC(=O)c1ccc(-c2nnc(CCC(=O)N(C)Cc3cccc4cnccc34)o2)s1,-81.4%
14,CC(=O)Nc1ccc(S(=O)(=O)N2CCSC2C(=O)O)cc1 (stereo not drawn),0.312%
15,Cc1cc(NC(=O)c2cc(CC(C)C)on2)no1,7.66%
16,CC(C)(C)NC(=O)NC(=O)CN1CCN(Cc2ccccc2)CC1,-1.77%
17,COc1ccc(CNC(=O)CC2C(=O)NCCN2C2Cc3ccccc3C2)cc1 (stereo not drawn),-28.5%
18,c1ccc2oc(-c3[nH]ncc3CN(Cc3ccncc3)CC3CCCO3)cc2c1 (stereo not drawn),-22.6%
19,Cc1ccc(C(=O)N/C(=C/c2cccs2)C(=O)N2CCCCC2)cc1,-35.4%
20,COc1ccc(NC(=O)CN(C)CC(=O)Nc2ccc(Cl)cc2[N+](=O)[O-])cc1,-48%
21,COc1ccccc1NCCC(=O)OCC(=O)NCc1ccco1,23.7%

row,Compound,"hERG current change (%, negative = inhibition) at 10uM"
1,Cc1ccc2oc(C(=O)NCC(c3ccco3)N(C)C)c(C)c2c1 (stereo not drawn),-8.52%
2,O=C(COc1ccccc1)N1CCN(C2CCCC2)CC1.O=C(O)C(=O)O,-13.2%
3,O=C(C1CCN(C2CCN(Cc3ccc4c(c3)CCO4)CC2)CC1)N1CCOCC1,-26.6%
4,N#Cc1nc(-c2cccs2)oc1NCCc1ccccc1,3.08%
5,CN(C)CCCN(Cc1ccccc1)C(=S)Nc1cccc(C(F)(F)F)c1,-52.6%
6,Br.C=CCn1c(=N)n(CC(=O)OCC)c2ccccc21,5.36%
7,Cc1cc(C)nc(SCc2ccc([N+](=O)[O-])cc2)n1,-17%
8,Cc1cc(C)n(CC(O)CN(c2cccc([N+](=O)[O-])c2)S(=O)(=O)c2ccccc2)n1 (stereo not drawn),7.08%
9,O=C(NC(=S)Nc1ccc(CN2CCOCC2)cc1)c1cc2ccccc2o1,11.7%
10,CCn1c(O)c(N=NC(=O)c2cccnc2)c2cc(Br)ccc21,-2.17%
11,CC(C)SCC(=O)Nc1ncc2c(n1)-c1ccccc1CC2,7.72%
12,COc1ccc(Cc2nc3ccc(C(=O)NCCSC)cc3o2)cc1,6.36%
13,COC(=O)c1c(NC(=O)c2cccc(S(=O)(=O)N3CCN(C)CC3)c2)sc(C)c1C,13.4%
14,O=C(c1ccc(Cl)c(S(=O)(=O)N2CCCCC2)c1)N1CCN(Cc2ccccc2)CC1,-59.1%
15,CN(CCc1cnn(C)c1)Cc1cn[nH]c1-c1ccc(-c2ccccc2)cc1,-66.6%
16,COc1cc(C(=S)N2CCOCC2)ccc1OC(=O)c1cc(OC)c(OC)c(OC)c1,21.8%
17,O=C(NCCNc1ccc([N+](=O)[O-])cc1)c1cc(F)c(F)cc1Cl,-45.1%
18,CC(=O)Nc1ccc(S(=O)(=O)N2CCN(CCCOc3ccccc3Cl)CC2)cc1,-49.6%
19,COc1ccc(CCNC(=O)CN2CCN(c3ccccc3Cl)CC2)cc1,-19%
20,Cc1cc(C(=O)CC#N)c(C)n1-c1ccc(OC(F)F)cc1,-21.5%
21,c1ccc(CNc2nc(NCc3ccco3)nc(N3CCOCC3)n2)cc1,-28.5%

row,Compound,"hERG current change (%, negative = inhibition) at 10uM"
1,CCOC(=O)N1CCC(N2Cc3cccc(C(=O)Nc4ccc(CC)cc4)c3C2=O)CC1,-42.6%
2,CCOc1ccc(NC(=O)c2c(NC(=O)CNCCN3CCOCC3)sc3c2CCC3)cc1,-69.3%
3,Cc1ccc(NC2=NC(c3ccc(F)cc3)n3c(nc(C)cc3=O)N2)c(C)c1 (stereo not drawn),21.8%
4,O=C(COc1cccnc1[N+](=O)[O-])Nc1ccc2c(c1)OCO2,6.1%
5,COc1ccc(CC(=O)Nc2c(C(N)=O)oc3ccccc23)cc1OC,11.4%
6,O=c1c2ccccc2nc2n1CCN2Cc1ccc(Cl)cc1,-51.9%
7,COc1ccc(S(=O)(=O)NCC(c2ccc(F)cc2)N2CCN(C)CC2)cc1 (stereo not drawn),-36.4%
8,CCS(=O)(=O)Nc1cccc(C2=NN(S(=O)(=O)c3ccc(C)cc3)C(c3ccco3)C2)c1 (stereo not drawn),12.9%
9,CCc1ccc(OC)c(S(=O)(=O)Nc2ccccc2C)c1,3.86%
10,COc1ccc2[nH]cc(CCNC(=O)Cc3ccc(Cl)cc3)c2c1,2.05%
11,CS(=O)(=O)c1ccc(C(=O)OCC(=O)NC(=O)C2CCCCC2)cc1[N+](=O)[O-],28.1%
12,Cc1ccc(/C(N)=N/OC(=O)C(C)c2ccc([N+](=O)[O-])cc2)cc1 (stereo not drawn),-4.62%
13,CCOc1ccc(-c2cc(CCCC(=O)NCc3cccnc3)no2)cc1,-35%
14,CC1CC(C)CN(C(=O)CCC(=O)Nc2nnc(C3CCCCC3)s2)C1 (stereo not drawn),14.2%
15,Cn1c(=O)c2c(nc(CN3CCc4ccccc4C3)n2Cc2cccc(Cl)c2)n(C)c1=O,-53.9%
16,CCOC(=O)C1CCCN(C(=O)COc2ccc(N(C)S(=O)(=O)c3ccc(F)cc3)cc2)C1 (stereo not drawn),-66.5%
17,O=C(NCCc1ccco1)C(=O)NCC1OCCCN1S(=O)(=O)c1ccccc1 (stereo not drawn),-1.76%
18,CC(=O)OC1COC(N2CCc3cc([N+](=O)[O-])ccc32)C(OC(C)=O)C1OC(C)=O (stereo not drawn),2.87%
19,Cc1ccc2c(c1)C1CN(C)CCC1N2C(=O)Nc1cccc(C(F)(F)F)c1 (stereo not drawn),-52.4%
20,COc1ccc(S(=O)(=O)N(CCN2CCOCC2)Cc2cc(OC)ccc2OC)cc1,-10.7%
21,O=c1c2ccccc2nc(N2CCCC2)n1-c1ccc(Cl)cc1,-3.18%

row,Compound,"hERG current change (%, negative = inhibition) at 10uM"
1,CCn1cc([N+](=O)[O-])c(C(=O)N2N=C(c3ccccc3)CC2c2ccc([N+](=O)[O-])cc2)n1 (stereo not drawn),-37.2%
2,Cc1cc(C)cc(C(=O)N(CCc2ccccc2)C2=CC3CCC(C2)N3C)c1.Cl (stereo not drawn),-60.7%
3,Cc1ccc(-c2c(C#N)c(N)nc3c2CCCCC3)o1,-5.84%
4,CCc1noc(C)c1C(=O)OC(C)C(=O)Nc1ccccc1OC (stereo not drawn),-12.8%
5,O=C(NCCCN1CCN(c2ccc(F)cc2)CC1)Nc1ccc([N+](=O)[O-])cc1,-73.9%
6,N=c1c(C(=O)NCc2ccco2)cc2c(=O)n3ccccc3nc2n1Cc1ccc(Cl)cc1,-77.1%
7,COCCNC(=S)N/N=C(\C)c1cccc([N+](=O)[O-])c1,-70.4%
8,CCc1ccc(C(=O)NNC(=O)C2CSC3(C)CCC(=O)N23)cc1 (stereo not drawn),-6.99%
9,CC(=O)C(C)n1c(CN(C)Cc2ccccc2)nc2c1c(=O)n(C)c(=O)n2C (stereo not drawn),-5.4%
10,O=C(CCCn1c(SCC(=O)c2ccc(Cl)cc2)nc2ccccc2c1=O)NCc1ccco1,3.21%
11,Cc1csc(=O)n1CC(=O)OC(C)C(=O)Nc1ccc(F)c(F)c1F (stereo not drawn),-4.29%
12,CCN1CCN(c2ccc(NC(=O)c3cccc(F)c3)cc2Cl)CC1,-75.2%
13,COc1cc(C(=O)NC2CC(C)(C)CC(C)(C)C2)ccc1OC1CCN(C(C)=O)CC1,6.2%
14,CCCNC(=O)c1cn(CC)c2cc(N3CCN(C(=O)c4ccco4)CC3)c(F)cc2c1=O,-67%
15,CC(=O)Nc1cc(C(=O)N2CCc3ccccc3C2)ccc1Sc1ccc(C)cc1,-53.6%
16,O=C(COC(=O)c1cnccn1)c1ccc(Cl)cc1,24.4%
17,O=c1c2c(-c3cccs3)csc2ncn1-c1ccccc1,-28.3%
18,O=C(Nc1ccc(N2CCN(C(=O)c3cccs3)CC2)cc1)c1ccc(F)cc1,-15.3%
19,COC(=O)CN1CCN(C(=O)c2ccco2)CC1,10%
20,COc1ccc(NC(=O)CCN2C(=O)c3cccc([N+](=O)[O-])c3C2=O)cc1,-5.08%
21,Cn1c(NCc2ccco2)nc2ccccc21,-10.2%

# — paper PMC4336329 (PLoS ONE, 2015)
